TbREL1 primary – TbREL1 RNA ligase inhibitors, primary screen, biochemical, FRET fluorescence; RNA-editing ligase 1, mitochondrial (Trypanosoma brucei brucei), P86926; TbREL1 RNA ligation; inhibition, % at 9.66 µM; actives 0.49% (n = 89,000); AID 1117264, 2014;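 active = inhibition above the mean inhibition across all screened compounds plus 3 SD, cut at about 11% in these data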;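 note: 0% = plate median of test wells and 100% = NSC42067 control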
Target sequence (P86926 whole entry, looked up): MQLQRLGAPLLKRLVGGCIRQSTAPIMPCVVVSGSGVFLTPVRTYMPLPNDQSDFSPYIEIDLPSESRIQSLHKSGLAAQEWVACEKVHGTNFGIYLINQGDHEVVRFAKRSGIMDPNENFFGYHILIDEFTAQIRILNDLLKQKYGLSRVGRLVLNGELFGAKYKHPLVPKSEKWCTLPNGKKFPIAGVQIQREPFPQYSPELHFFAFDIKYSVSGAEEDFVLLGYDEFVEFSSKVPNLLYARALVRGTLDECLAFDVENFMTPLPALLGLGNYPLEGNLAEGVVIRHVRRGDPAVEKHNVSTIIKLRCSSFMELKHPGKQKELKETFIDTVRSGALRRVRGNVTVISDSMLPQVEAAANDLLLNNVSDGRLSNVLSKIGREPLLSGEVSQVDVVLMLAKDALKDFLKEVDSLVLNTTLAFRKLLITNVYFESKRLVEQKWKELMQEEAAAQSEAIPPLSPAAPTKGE
TbREL1 confirm – TbREL1 RNA ligase inhibitors, confirmation, biochemical, FRET fluorescence, triplicate | shares compounds with TbREL1 primary | TbREL1 RNA ligation | actives 37% (n = 390) | AID 1117282, 2014 | inhibition, % at 9.66 µM;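 active = mean inhibition across replicates above a set limit taken from the earlier primary screen, cut at about 11% in these data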;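 note: 0% = REL1 with substrate and DMSO and 100% = REL1 plus control inhibitor NSC42067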
* = called active by the depositor. The full list was thinned out, with hits kept by preference.

SMILES	TbREL1 primary	others
C=CCN(C)C(C#CCCCC)c1ccccc1 (centres undefined)	2
Cc1ccc(C(OCC(O)CN2CCCCC2)c2ccccc2)cc1 (centres undefined)	13*	TbREL1 confirm=6
COc1ccc(C(C)=O)cc1CC1(C)C(=O)Nc2ccc(-c3cccc(C(F)(F)F)c3)cc21 (centres undefined)	2
N#C/C(=C/c1cccc(O)c1)C(=O)NCc1ccc(Cl)cc1	4
COc1ccc(NC(=O)CSc2nc(C)c3c(c2C#N)CCCC3)cc1	-2
O=[N+]([O-])c1ccccc1S(=O)(=O)N1CCN(C2CCCC2)CC1	11*	TbREL1 confirm=4
Cc1ccc(OCc2nnc(SCC(=O)Nc3ccc(S(=O)(=O)Nc4cc(C)nc(C)n4)cc3)n2Cc2ccco2)cc1	6
CC(C)(C)c1ccc(-c2nnc(SCC(=O)Nc3ccccc3-c3ccccc3)n2Cc2ccco2)cc1	4
CCC[C@H]1[C@@H](OC(=O)NCc2ccc(C)o2)CC[C@@]23CCCN2C(=O)CCC[C@@H]13	-7
O=S(=O)(NCc1ccccc1)c1cc(Br)ccc1Br	1
O=C(CN1CCN(c2ccc(O)cc2)CC1)Nc1ccc2c(c1)OCCO2	-2
CCCCCCCC(=O)N[C@H]1CC[C@@]23CCCN2C(=O)CCC[C@H]3[C@H]1CCC	1
O=C(CSc1nnc(-c2ccc(Cl)cc2)n1Cc1ccco1)Nc1ccc(S(=O)(=O)Nc2nccs2)cc1	3
CC(C)CN1C(=O)C[C@]2(C(=O)N(C)c3ccc(NC(=O)c4cc(F)ccc4F)cc32)C1c1ccccc1 (some centres undefined)	0
CCCOc1ccc(F)cc1-c1cc(C(=O)NC(C)C)[nH]n1	3
C=C(C)CSc1nnc(-c2cc(-c3ccccc3)n[nH]2)n1N	2
O=C(OCc1cn(Cc2ccccc2C(F)(F)F)nn1)N1CCOCC1	5
COC(=O)C1=C(C)N(Cc2ccccc2C(F)(F)F)C(=NCc2ccc(C(F)(F)F)cc2)NC1c1ccc(C(F)(F)F)cc1 (centres undefined)	25*	TbREL1 confirm=23*
COc1cccc(-c2nnc3n2N=C(c2ccc(Cl)cc2)CS3)c1	4
C[C@@H](CN1C2=NC[C@H](Cc3ccccc3)N2C[C@H]1Cc1ccc(O)cc1)NC(=O)CCC1CCCCC1	9
C[C@@H]1CCCN1c1cccc2c1S(=O)(=O)N(C1CC1)CCCO2	5
O=C(CCS(=O)(=O)c1ccccc1)Nc1ccc(F)cc1F	-1
CCC[C@H]1[C@@H](NC(=O)c2cccc(C)c2)CC[C@@]23CCCN2C(=O)CCC[C@@H]13	5
O=C(CN1C(=O)NC(CCc2ccccc2)C1=O)Nc1ccccc1C(F)(F)F (centres undefined)	1
O=C(NC1CCCCN(Cc2ccc(Cl)cc2)C1=O)c1ccc(COc2ccccc2)cc1 (centres undefined)	12*	TbREL1 confirm=-2
SMILES	TbREL1 primary	others
Cn1c(=O)oc2cc(S(=O)(=O)N3CCN(CCO)CC3)ccc21	1
COc1ccccc1CNC(=O)NNC(=O)CCn1nc(C)c([N+](=O)[O-])c1C	1
CCOc1ccc2nc(NC(=O)c3cnccn3)sc2c1	2
O=C(CN1CCN(Cc2ccccc2)CC1)Nc1ccc(-n2cnnn2)cc1	-1
CCN(Cc1ccccc1)S(=O)(=O)c1ccc(C(=O)N(CCCN(C)C)c2nc3c(F)cccc3s2)cc1	28*	TbREL1 confirm=8
C#CCOCCOCCOCCNc1nc(N2CCOCC2)nc(N2CCN(C(=O)CCCCCCCCCCNC(=O)[C@H](CO)n3cc(CCCSC)nn3)CC2)n1	-3
O=C(CSc1nnc(-c2ccccn2)n1-c1ccccc1)Nc1ccc2c(c1)OCCO2	0
COc1ccccc1NS(=O)(=O)c1cccc(C(=O)NCc2ccccn2)c1	2
O=C(CN1CCOCC1)Nc1ccc2c(c1)OC(F)(F)O2	4
c1ccc(C2CCC3(CC2)CCC3NCc2cccs2)cc1 (centres undefined)	3
CCCCNC(=O)C[C@H]1C[C@@]2(C(=O)OC)C(=C[C@H](C3CCCC3)O[C@@H]2C)N(Cc2cccc3ccccc23)C1=O	5
C=CCn1c(CCNC(=O)c2ccccc2F)nnc1SCC(=O)Nc1ccccc1F	1
CCCCN(C)C(=O)c1ccc(Nc2nc(C(N)Cc3ccc(C(F)(F)F)cc3)cs2)nc1 (centres undefined)	17*	TbREL1 confirm=13*
COc1cccc(NC(=O)CSc2cccc[n+]2[O-])c1	2
O=C(CSc1nnc(-c2ccncc2)n1-c1ccccc1)Nc1ccc2c(c1)OCCO2	-3
CC(=O)NCCNC(=O)C1(C)Cc2c(-c3cccc(C(N)=O)c3)ccnc2O1 (centres undefined)	14*	TbREL1 confirm=5
CC(NCc1ccco1)C(=O)N1CCCC1 (centres undefined)	0
C=CCc1ccc(OCCOCCOc2ccccc2[N+](=O)[O-])c(OC)c1	-1
O=C(Nc1cccc(F)c1)c1ccc(S(=O)(=O)N2CCOCC2)cc1	-2
COCCCNC(=O)C[C@H]1C[C@@]2(C(=O)OC)C(=C[C@H](COCc3ccccc3)O[C@@H]2C)N(Cc2ccco2)C1=O	-1
O=[N+]([O-])c1cccc2[nH]c(CNc3nc(N4CCOCC4)nc4c3ncn4-c3ccsc3)nc12	-4
C=CCN=C1NC(c2ccccc2)C(C(=O)OC)=C(C)N1Cc1ccccc1C(F)(F)F (centres undefined)	7
CN(C)c1ccc(-c2nc3ncc(Cl)cc3[nH]2)cc1	-2
c1ccc(CCNCCCOc2cccc3ccccc23)cc1	12*	TbREL1 confirm=10
O=C(c1cccs1)C1CCN(c2ncnc3sccc23)CC1	10
SMILES	TbREL1 primary	others
O=C(NCC1CCCO1)C1C2C=CC3(CN(Cc4cccs4)C(=O)C13)O2 (centres undefined)	20*	TbREL1 confirm=1
COCCCNC(=O)c1ccc2c(c1)NC(=O)C(C)(C)O2	-3
O=C(c1cccc(Cl)c1)N1CCN(c2ccnc3cc(Cl)ccc23)CC1	-3
O=C1CCCCC1Nc1ccc([N+](=O)[O-])cc1 (centres undefined)	18*	TbREL1 confirm=2
O=C(O)c1ccc(S(=O)(=O)c2ccc3c(c2)C(=O)N(NC(=O)c2ccc(O)cc2)C3=O)cc1	12*	TbREL1 confirm=2
CC(NCC(=O)Nc1ccccc1C(=O)NC1CC1)c1ccc(S(N)(=O)=O)cc1 (centres undefined)	17*	TbREL1 confirm=6
O=C(NCCO)[C@H](Cc1ccccc1)NC1(C(=O)NCCN2CCOCC2)CCCCC1	-3
